Assay outcomes as filed in PubChem BioAssay.
A3G deaminase – APOBEC3G (human) deaminase inhibition; Q9HC16; recombinant A3G, ssDNA deamination FAM/TAMRA fluorescence; inhibition, % at 20 µM; 0.28% of 330,000 active; AID 493012;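 active = inhibition of at least 40% at 20 µM, with no more than 30% in the related APOBEC3A deaminase screen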;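 also: plate controls were DMSO wells with A3G for no effect and wells lacking A3G enzyme for full effect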
Neddylation inh – inhibitors of human cullin neddylation | inhibition, % at 25 µM | 0.58% of 360,000 active | P61081+Q13564 | TR-FRET cullin neddylation, biochemical; in the data active = inhibition above about 36%
Target sequence (P61081 whole entry, looked up): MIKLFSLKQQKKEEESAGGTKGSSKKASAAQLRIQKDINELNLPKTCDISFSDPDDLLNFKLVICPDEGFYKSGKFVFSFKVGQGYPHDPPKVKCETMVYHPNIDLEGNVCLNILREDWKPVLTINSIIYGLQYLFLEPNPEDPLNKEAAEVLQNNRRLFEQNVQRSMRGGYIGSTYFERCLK
Target sequence (Q13564 whole entry, looked up): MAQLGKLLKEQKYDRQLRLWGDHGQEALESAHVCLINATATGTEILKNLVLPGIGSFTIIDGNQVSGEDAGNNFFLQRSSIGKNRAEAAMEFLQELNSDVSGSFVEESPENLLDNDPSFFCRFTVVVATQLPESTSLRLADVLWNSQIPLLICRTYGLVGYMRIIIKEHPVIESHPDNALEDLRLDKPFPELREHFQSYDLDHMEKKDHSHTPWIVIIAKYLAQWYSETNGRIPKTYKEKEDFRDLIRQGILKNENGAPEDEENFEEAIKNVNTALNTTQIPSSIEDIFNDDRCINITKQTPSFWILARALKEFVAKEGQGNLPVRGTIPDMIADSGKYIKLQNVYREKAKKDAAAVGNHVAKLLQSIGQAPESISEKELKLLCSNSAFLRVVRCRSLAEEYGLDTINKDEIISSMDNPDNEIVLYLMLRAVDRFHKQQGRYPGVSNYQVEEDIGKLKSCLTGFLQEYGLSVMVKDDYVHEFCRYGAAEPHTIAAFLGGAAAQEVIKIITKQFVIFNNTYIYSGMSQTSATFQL
PfGluPho inh – PfG6PD (Plasmodium falciparum) enzyme inhibition; 0.78% of 350,000 active; AID 504690; PfGluPho enzyme, NADPH resazurin-diaphorase fluorescence; inhibition, % at 20 µM;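 active = inhibition reaching at least a set limit at 20 µM in the primary screen, cut at about 59% in these data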;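 also: 0% = DMSO wells with substrate and 100% = DMSO wells lacking glucose-6-phosphate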
GC-B act – GC-B (human) receptor activation; P20594; HEK293-GC-B cells, CNP EC30, cGMP TR-FRET; 0% at EC30 CNP, 100% saturating CNP; activation, % at 10 µM; 0.11% of 370,000 active;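 active = activation at 10 µM reaching about 35% in either raw or pattern-adjusted values, limit read from the data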
A3A deaminase – human APOBEC3A DNA deaminase inhibition. P31941. recombinant A3A, FAM/TAMRA ssDNA deamination fluorescence. inhibition, % at 20 µM. 0.41% of 330,000 active;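 active = at least 40% inhibition at 20 µM here, with at most 30% in a related deaminase screen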;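 also: plate controls were A3A with DMSO for no effect and wells lacking A3A enzyme for full effect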
GC-A act – GC-A (human) enzyme activation; 0.14% of 370,000 active; activation, % at 10 µM; P16066; HEK293 GC-A cells, cGMP TR-FRET, EC30 ANP; 0% at EC30 ANP, 100% saturating ANP; in the data active = activation above about 40%
APOBEC3G confirm – confirmation of human APOBEC3G DNA deaminase inhibitors; shares compounds with A3G deaminase; recombinant A3G ssDNA deaminase, UDG/FAM-TAMRA fluorescence; inhibition, % at 20 µM; 72% of 890 active; AID 493152;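 active = inhibition reaching a set limit in any replicate at 20 µM, the limit being 80% of the first screen's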
UDG A3G counter – E. coli UDG inhibition in APOBEC3G counter-screen. UDG counterscreen, FAM/TAMRA oligo fluorescence. 710 tested, under 10 active. inhibition, % at 20 µM. shares compounds with A3G deaminase;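 active = compounds giving 40% or more inhibition at 20 µM in any one of the three replicates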;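 also: plate controls were DMSO wells with UDG and oligo for no effect and DMSO wells lacking both for full effect; inhibitors lower the FAM signal released by uracil excision and alkaline cleavage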
PfGluPho conf – PfG6PD inhibition, single-dose confirmed; shares compounds with PfGluPho inh; recombinant PfGluPho, NADPH-diaphorase-resazurin fluorescence; inhibition, % at 20 µM; 34% of 2,400 active;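 active = inhibition of at least 50% at 20 µM in any single replicate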;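 also: 0% = DMSO with substrate and 100% = DMSO lacking glucose-6-phosphate substrate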
Diaphorase 10uM – diaphorase inhibition or oxidation at 10 uM NADPH; diaphorase-coupled resazurin reduction, fluorescence, NADPH 10 uM; inhibition, % at 20 µM; shares compounds with PfGluPho inh; AID 504862; 39% of 820 active;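 active = average inhibition reaching 50% or more with the compound at 20 µM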;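 also: resorufin red fluorescence formed as diaphorase reduces resazurin using NADPH; 0% = DMSO with enzyme and 100% = DMSO without enzyme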
Diaphorase 30uM – diaphorase inhibition or oxidation at 30 uM NADPH; AID 504863; shares compounds with PfGluPho inh; Diaphorase/resazurin coupled assay, resorufin fluorescence; inhibition, % at 20 µM; 29% of 820 active;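 active = inhibition averaging 50% or more, tested at 20 µM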;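 also: 0% = DMSO with enzyme and 100% = DMSO wells lacking diaphorase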
Active calls of the source: *; . = no result shown; ! = a repeat was not active. The list is not random: actives were taken first. Their share in the collection is about 2%.

SMILES | A3G deaminase | Neddylation inh | PfGluPho inh | GC-B act | A3A deaminase | GC-A act | APOBEC3G confirm | UDG A3G counter | PfGluPho conf | others
O=c1cc(CN2CCN(c3ccc(O)cc3)CC2)nc2scc(-c3ccccc3)n12 | 73* | 1 | 65* | 2 | 16 | -2 | 9 | . | 29
COc1ccc(CN2CN3Cc4ccc(C)cc4C3CS2(=O)=O)cc1 (configuration not stated) | . | . | . | 6 | . | 1 | . | . | .
Cc1ccc(NC(=O)c2ccc(Cl)c(N3C(=O)C=CC3=O)c2)cc1 | 46* | 1 | 100* | -5 | -5 | 7 | 53* | -7 | 100* | Diaphorase 10uM=-22;Diaphorase 30uM=-7
COc1ccc(-n2c(SCc3ccc([N+](=O)[O-])cc3)nnc2-c2ccco2)cc1 | . | . | . | -15 | . | -18 | . | . | .
CCOC(=O)N1CCN(C(=O)C[C@H]2C(=O)N(CCCOC)C3=CCCC[C@@]32C(=O)OCC)CC1 | . | . | . | 3 | . | 3 | . | . | .
Nc1ccc(C(=O)Nc2ccc3c(O)cc(S(=O)(=O)O)cc3c2)cc1 | . | -15 | 12 | -3 | . | -1 | . | . | .
O=C(Cn1nnc(-c2ccc(N3CCOCC3)cc2)n1)c1ccc(F)cc1 | . | . | . | 0 | . | -1 | . | . | .
O=C(CN1C(=O)C2(OCCCO2)c2ccccc21)NCc1ccc2ccccc2c1 | . | . | . | 0 | . | -3 | . | . | .
CCOC(=O)c1ccc(S(=O)(=O)Nc2cc(C(=O)O)ccc2Cl)cc1 | -5 | 1 | 48 | -2 | -2 | 3 | . | . | 29
COc1cc(N=c2ssnc2Cl)cc(OC)c1OC | 72* | 2 | 83* | 14 | 0 | 7 | 93* | 0 | 68* | Diaphorase 10uM=-26;Diaphorase 30uM=-22
Cc1sc(NC(=O)c2ccccc2)c(C(=O)c2ccccc2)c1C | 50* | -43 | 63* | -4 | 2 | 3 | 37* | -3 | 37
Cc1ccc(Cn2nnc3c2-c2ccccc2S(=O)(=O)N(C2CC2)C3)cc1 | . | . | . | -1 | . | -1 | . | . | .
COc1ccc2[nH]c(=O)c(CN(Cc3ccccc3)C(=S)NCC3CCCO3)cc2c1 (configuration not stated) | -5 | 27 | -2 | -1 | -4 | -4 | . | . | .
O=C(Nc1cc(S(=O)(=O)N2CCOCC2)ccc1N1CCCCC1)c1ccc(Cl)cc1 | 59* | -15 | 80* | 3 | 3 | 2 | 68* | -1 | 40
COc1ccc(OC)c2c1C(=O)C(Cl)=C(Cl)C2=O | 88* | 22 | 125* | 22 | -6 | 43* | 92* | -2 | 112* | Diaphorase 10uM=81*;Diaphorase 30uM=42
O=C(Nc1cc(S(=O)(=O)N2CCOCC2)ccc1N1CCCC1)c1ccc2c(c1)S(=O)(=O)c1ccccc1C2=O | 64* | -30 | 74* | 5 | 6 | 7 | 74* | . | 40
C=CCn1c(N)c(C(=O)NCCC2=CCCCC2)sc1=S | 47* | -16 | 69* | 38* | 2 | 31 | 8 | . | 29
COc1ccc(-n2c(=S)[nH]c3c(sc(=S)n3-c3ccccc3)c2=O)c(OC)c1 | 44* | -24 | 89* | 6 | 3 | 8 | 36* | -3 | 61* | Diaphorase 10uM=-3;Diaphorase 30uM=4
CC(=O)Nc1cc(OC(C)=O)c2nonc2c1OC(C)=O | 76* | -5 | 80* | 4 | 2 | -5 | 70* | . | 53* | Diaphorase 10uM=18;Diaphorase 30uM=24
O=C(Cn1cnc2ccccc2c1=O)N1CCCCC1 | . | . | . | -2 | . | -4 | . | . | .
O=c1c(O)c(-c2cc(O)c(O)c(O)c2)oc2cc(O)cc(O)c12 | 41* | -93 | 67* | -10 | 21 | 0 | 73* | 2 | 47
O=C(CCC(=O)Nc1ccc(F)cc1)N/N=C/c1ccccc1 | -4 | -13 | 44 | -5 | -4 | -1 | . | . | .
Cc1ccc(Cn2cc(CN(C(C)(C)C)S(=O)(=O)c3ccc(F)cc3Br)nn2)cc1 | . | . | . | 10 | . | 2 | . | . | .
CN1CCc2cccc3c2[C@H]1Cc1ccc(O)c(O)c1-3 | 51*! | . | 87* | -5 | -11 | -9 | 103* | 0 | 89* | Diaphorase 10uM=21;Diaphorase 30uM=3
C[C@@H](NC(=O)C[C@H]1CC[C@H]2[C@@H](COc3ccc(NC(=O)Nc4ccccc4)cc3C(=O)N2C)O1)c1ccccc1 | . | . | . | 4 | . | 4 | . | . | .
SMILES | A3G deaminase | Neddylation inh | PfGluPho inh | GC-B act | A3A deaminase | GC-A act | APOBEC3G confirm | UDG A3G counter | PfGluPho conf | others
N#Cc1cc(F)cc(OC[C@@H](O)CN2CCC(C(O)(c3ccccc3)c3ccccc3)CC2)c1 | . | . | . | -13 | . | -20 | . | . | .
CC1=NOC(=O)/C1=C\c1ccc(-c2ccc(Cl)c(C(=O)O)c2)o1 | 39 | -3 | 12 | -2 | 57 | -2 | . | . | .
Cc1c(Cc2ccc3c(c2)OCO3)sc(NC(=O)C2CC2)c1C(N)=O | 48* | -5 | 70* | 17 | 0 | 14 | 31 | . | 34
O=C(Cn1sc2ccccc2c1=O)NC12CC3CC(CC(C3)C1)C2 | 78* | -6 | 125* | . | 0 | . | 78* | 1 | 106* | Diaphorase 10uM=-20;Diaphorase 30uM=-22
O=C1C=CC(=O)C(C2=C3C(=O)N(CCc4ccccc4)CC(=O)N3CCC2)=C1 | 90* | . | 110* | 0 | 3 | -27 | 93* | 3 | 114* | Diaphorase 10uM=99*;Diaphorase 30uM=82*
CCOC(=O)c1c(NC(=O)C2CCCO2)sc(C(=O)OC(C)(C)C)c1C (configuration not stated) | 47* | -54 | 63* | -6 | 4 | 2 | 33* | 3 | 12
CC(C)(C)c1nnc(NC(=O)Nc2ccc(Cl)cc2)s1 | 0 | -3 | 7 | 7 | 3 | -1 | . | . | .
Cc1ccc(C(=O)Nc2sc(C)c(C)c2C(=O)c2ccccc2)cc1 | 40* | 7 | 82* | -4 | 3 | 3 | 29* | -3 | 24
O=C1c2ccccc2C(Nc2ccc(F)c(Cl)c2)N1Cc1ccco1 (configuration not stated) | -4 | 1 | 7 | -11 | -1 | -4 | . | . | .
CC(C)(C)OC(=O)N1CCC[C@@H]1C(=O)N1CCC[C@H]1C(=O)NCc1ccccc1 | . | . | . | 0 | . | 4 | . | . | .
O=C(CCS(=O)(=O)c1ccc(F)cc1)Nc1nc(-c2ccncc2)cs1 | 61* | -2 | 61* | 3 | 4 | 3 | 53* | . | 12
CCN(CC)c1ccc(NC(=O)c2cccc(C)c2)cc1S(=O)(=O)Nc1ccccc1OC | 49* | 12 | 73* | -2 | 4 | 7 | 54* | 3 | 54* | Diaphorase 10uM=-17;Diaphorase 30uM=-19
O=C(CN(CCc1ccccc1)S(=O)(=O)c1ccc(F)cc1)N1CCOCC1 | . | . | . | -5 | . | 1 | . | . | .
